Experimental data: PubChem BioAssay (Tox21)
Inconclusive results are not listed. A call without a number means that no potency is given here. Values without a mark were called inactive. The source made the active and inactive calls. Unless noted, the call rests on the fitted dose curve; in most records, active means well fitted curve in the direction sought with a large enough effect in the repeat runs; inconclusive means weak or mixed curves; inactive means no such curve, though single readings can be large; an effect the other way counts as inactive or inconclusive.

Columns and labels:
[1] = qHTS assay to identify small molecule antagonists of the thyroid receptor (TR) signaling pathway - cell viability counter screen (AID 743064); further: nearly all actives have a fitted effect of over 50% in size
Outline: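 CellTiter-Fluor readout, 30 min at 37 °C/5% CO2, following 23.5 h incubation of GH3.TRE-Luc cells with test compound and 1 nM T3 (final).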

[2] = qHTS assay to identify small molecule antagonists of the thyroid receptor (TR) signaling pathway (AID 743065); further: nearly all actives have a fitted effect of over 55% in size
Outline: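 Antagonism measured as loss of luciferase signal in GH3 cells stably carrying a TRE-luciferase reporter, co-treated with compound and T3 (1 nM final) for 23.5 h at 37 C. Viability was read in the same well by CellTiter-Fluor.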

[3] = tested on: thyroid hormone receptor (rat, GH3 cells); experiment: qHTS assay to identify small molecule agonists of the thyroid receptor (TR) signaling pathway (AID 743066; calls by dose curve)
[4] = biological target: Estrogen receptor (Homo sapiens) (UniProt P03372); experiment: qHTS assay to identify small molecule antagonists of the estrogen receptor alpha (ER-alpha) signaling pathway (AID 743069; active means well fitted curve in the direction sought with a large enough effect in the signal ratio in the repeat runs, not every such curve was filed as active; the % refers to the signal ratio)
Estrogen receptor (Homo sapiens), sequence (P03372 whole entry, looked up): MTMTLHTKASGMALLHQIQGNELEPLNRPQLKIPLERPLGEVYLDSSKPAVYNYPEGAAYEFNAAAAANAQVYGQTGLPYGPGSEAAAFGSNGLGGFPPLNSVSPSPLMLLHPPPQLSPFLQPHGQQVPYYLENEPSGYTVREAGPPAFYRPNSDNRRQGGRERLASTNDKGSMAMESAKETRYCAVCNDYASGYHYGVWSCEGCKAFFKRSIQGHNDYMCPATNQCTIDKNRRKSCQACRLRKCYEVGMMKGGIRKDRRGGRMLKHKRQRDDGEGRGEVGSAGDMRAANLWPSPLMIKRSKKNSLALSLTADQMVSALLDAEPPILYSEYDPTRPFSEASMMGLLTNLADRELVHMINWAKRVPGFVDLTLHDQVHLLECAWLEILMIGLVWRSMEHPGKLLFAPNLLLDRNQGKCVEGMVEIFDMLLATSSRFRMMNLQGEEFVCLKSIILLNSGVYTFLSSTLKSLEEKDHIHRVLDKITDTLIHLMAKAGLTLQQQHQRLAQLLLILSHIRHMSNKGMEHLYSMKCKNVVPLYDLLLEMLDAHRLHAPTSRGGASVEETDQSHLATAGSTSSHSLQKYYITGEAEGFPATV
Outline: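 Fluorescence intensity from a beta-lactamase FRET substrate served as the read-out. Cells: HEK293 with stably integrated ER-alpha-UAS-bla reporter. Agonist 17beta-estradiol was co-added with compounds; incubation 18 hr at 37C, substrate 2 hr at room temperature.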

[5] = qHTS assay to identify small molecule antagonists of the estrogen receptor alpha (ER-alpha) signaling pathway - cell viability counter screen (AID 743074; calls by dose curve; further: nearly all actives have a fitted effect of over 45% in size)
[6] = biological target: Estrogen receptor (Homo sapiens) (UniProt P03372); experiment: qHTS assay to identify small molecule agonists of the estrogen receptor alpha (ER-alpha) signaling pathway (AID 743075; calls by dose curve)
[7] = biological target: Estrogen receptor (Homo sapiens) (UniProt P03372); experiment: qHTS assay to identify small molecule agonists of the estrogen receptor alpha (ER-alpha) signaling pathway using the BG1 cell line (AID 743079); conditions: BG1Luc4E2 cells, ERE-luciferase agonist, 22 h; activation: at 70.3 µM (top of the series); further: nearly all actives have a fitted effect of over 20% in size; further: potency means the concentration at half of the fitted maximal effect
[8] = qHTS assay to identify small molecule antagonists of the estrogen receptor alpha (ER-alpha) signaling pathway using the BG1 cell line - cell viability counter screen (AID 743081);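 further: compound given together with 17beta-estradiol as the ER stimulus; nearly all actives have a fitted effect of over 45% in size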
[9] = biological target: Aromatase (Homo sapiens) (UniProt P11511); experiment: qHTS assay to identify aromatase inhibitors (AID 743083); further: nearly all actives have a fitted effect of over 55% in size
Aromatase (Homo sapiens), sequence (P11511 whole entry, looked up): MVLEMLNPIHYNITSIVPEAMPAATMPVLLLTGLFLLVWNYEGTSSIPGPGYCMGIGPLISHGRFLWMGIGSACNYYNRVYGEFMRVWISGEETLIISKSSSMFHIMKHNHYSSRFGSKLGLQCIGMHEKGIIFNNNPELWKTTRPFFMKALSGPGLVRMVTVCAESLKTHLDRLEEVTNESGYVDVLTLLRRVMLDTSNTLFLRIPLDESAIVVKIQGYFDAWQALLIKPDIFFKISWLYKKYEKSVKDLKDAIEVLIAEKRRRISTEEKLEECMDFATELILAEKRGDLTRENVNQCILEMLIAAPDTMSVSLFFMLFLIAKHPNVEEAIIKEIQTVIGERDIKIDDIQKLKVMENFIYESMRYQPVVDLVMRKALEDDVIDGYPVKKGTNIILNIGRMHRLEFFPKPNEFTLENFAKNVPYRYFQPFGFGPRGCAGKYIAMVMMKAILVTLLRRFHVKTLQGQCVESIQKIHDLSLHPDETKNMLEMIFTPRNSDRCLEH

[10] = qHTS assay to identify aromatase inhibitors - cell viability counter screen (AID 743084);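 further: cells stimulated with testosterone during compound exposure; nearly all actives have a fitted effect of over 55% in size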
[11] = biological target: Aryl hydrocarbon receptor (Homo sapiens) (UniProt P35869); experiment: qHTS assay to identify small molecule that activate the aryl hydrocarbon receptor (AhR) signaling pathway (AID 743085); further: nearly all actives have a fitted effect of over 15% in size; further: potency means the concentration at half of the fitted maximal effect;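 on activation: HG2L7.5c1 human HepG2 liver cells with stably integrated DRE-driven firefly reporter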
Aryl hydrocarbon receptor (Homo sapiens), sequence (P35869 whole entry, looked up): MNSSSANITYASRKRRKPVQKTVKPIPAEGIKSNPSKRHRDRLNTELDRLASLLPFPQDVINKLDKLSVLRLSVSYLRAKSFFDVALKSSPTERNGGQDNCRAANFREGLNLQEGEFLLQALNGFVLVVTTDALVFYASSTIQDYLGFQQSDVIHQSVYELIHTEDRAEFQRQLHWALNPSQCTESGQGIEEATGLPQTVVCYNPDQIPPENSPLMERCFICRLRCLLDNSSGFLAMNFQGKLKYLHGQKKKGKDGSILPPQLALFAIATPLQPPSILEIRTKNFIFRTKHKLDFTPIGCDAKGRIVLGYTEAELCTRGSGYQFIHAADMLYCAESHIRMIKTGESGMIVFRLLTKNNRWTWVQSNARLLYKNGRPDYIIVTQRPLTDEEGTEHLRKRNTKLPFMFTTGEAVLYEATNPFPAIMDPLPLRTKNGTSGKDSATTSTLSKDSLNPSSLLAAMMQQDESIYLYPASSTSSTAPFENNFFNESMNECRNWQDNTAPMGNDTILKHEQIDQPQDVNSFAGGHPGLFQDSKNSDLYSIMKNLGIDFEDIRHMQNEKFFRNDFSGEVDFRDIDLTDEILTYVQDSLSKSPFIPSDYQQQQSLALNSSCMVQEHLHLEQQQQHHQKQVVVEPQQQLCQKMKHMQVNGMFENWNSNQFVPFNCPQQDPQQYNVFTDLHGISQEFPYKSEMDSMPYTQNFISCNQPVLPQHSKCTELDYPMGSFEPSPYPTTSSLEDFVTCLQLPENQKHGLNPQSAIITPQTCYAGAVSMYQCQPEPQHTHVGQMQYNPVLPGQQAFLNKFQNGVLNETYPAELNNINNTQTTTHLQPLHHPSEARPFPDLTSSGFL
Outline: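 Stably transfected human liver carcinoma cells (HG2L7.5c1; 20 DRE-firefly luciferase) were incubated 5 h, dosed, and kept 24 h at 37C. Agonism was scored from increased luciferase luminescence.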

[12] = qHTS assay to identify small molecule that activate the aryl hydrocarbon receptor (AhR) signaling pathway - cell viability counter screen (AID 743086);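 further: HepG2 liver cells carrying the AhR DRE luciferase reporter; nearly all actives have a fitted effect of over 45% in size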
Outline: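 Cytotoxicity counter screen: CellTiter-Fluor signal (30 min, 37 C) in 4000 HepG2 cells/well carrying the DRE-luciferase reporter, following 24 h compound exposure at 37 C.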

[13] = biological target: Peroxisome proliferator-activated receptor gamma (Homo sapiens) (UniProt P37231); experiment: qHTS assay to identify small molecule agonists of the peroxisome proliferator-activated receptor gamma (PPARg) signaling pathway (AID 743094; active means well fitted activation curve with a large enough effect in the signal ratio in the repeat runs, not every such curve was filed as active; the % refers to the signal ratio)
Peroxisome proliferator-activated receptor gamma (Homo sapiens), sequence (P37231 whole entry, looked up): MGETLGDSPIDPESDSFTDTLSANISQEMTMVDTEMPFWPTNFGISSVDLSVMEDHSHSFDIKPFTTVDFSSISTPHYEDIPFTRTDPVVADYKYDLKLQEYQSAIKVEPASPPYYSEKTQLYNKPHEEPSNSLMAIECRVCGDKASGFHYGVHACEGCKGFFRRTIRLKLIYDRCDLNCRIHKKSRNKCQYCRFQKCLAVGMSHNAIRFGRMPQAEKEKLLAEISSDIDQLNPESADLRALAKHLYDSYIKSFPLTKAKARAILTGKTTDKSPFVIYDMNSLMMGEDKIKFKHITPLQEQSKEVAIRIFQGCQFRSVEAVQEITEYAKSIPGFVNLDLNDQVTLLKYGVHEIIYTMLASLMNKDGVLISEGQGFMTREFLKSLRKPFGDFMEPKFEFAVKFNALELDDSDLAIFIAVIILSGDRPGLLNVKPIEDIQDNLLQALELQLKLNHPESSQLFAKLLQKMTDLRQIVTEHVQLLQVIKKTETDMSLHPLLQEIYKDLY
Outline: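 Cell-based bla reporter, HEK293H background, PPARg-driven UAS. Pre-incubation 5 h, 37C, 5% CO2. Compound 17 h, 37C. Substrate 1 h RT; fluorescence.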

[14] = qHTS assay to identify small molecule phospholipidosis (PLD) inducers (AID 1259344; active means well fitted curve in the direction sought with a large enough effect; an effect the other way counts as inactive or inconclusive)
Outline: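 Accumulated phospholipid, stained red by LipidTOX during 24 h compound treatment of HepG2 cells at 37 C, is quantified from images as pit number and intensity, normalised per cell using Hoechst-stained nuclei.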

[15] = biological target: Nuclear receptor subfamily 1 group I member 2 (Rattus norvegicus) (UniProt Q9R1A7); experiment: Rat pregnane X receptor (rPXR) activation by small molecules, qHTS assay (AID 1346983); conditions: rPXR luciferase reporter cells, One-Glo luminescence, 24 h; max activation: stronger effect = higher value; further: nearly all actives have a fitted effect of over 20% in size
Nuclear receptor subfamily 1 group I member 2 (Rattus norvegicus), sequence (Q9R1A7 whole entry, looked up): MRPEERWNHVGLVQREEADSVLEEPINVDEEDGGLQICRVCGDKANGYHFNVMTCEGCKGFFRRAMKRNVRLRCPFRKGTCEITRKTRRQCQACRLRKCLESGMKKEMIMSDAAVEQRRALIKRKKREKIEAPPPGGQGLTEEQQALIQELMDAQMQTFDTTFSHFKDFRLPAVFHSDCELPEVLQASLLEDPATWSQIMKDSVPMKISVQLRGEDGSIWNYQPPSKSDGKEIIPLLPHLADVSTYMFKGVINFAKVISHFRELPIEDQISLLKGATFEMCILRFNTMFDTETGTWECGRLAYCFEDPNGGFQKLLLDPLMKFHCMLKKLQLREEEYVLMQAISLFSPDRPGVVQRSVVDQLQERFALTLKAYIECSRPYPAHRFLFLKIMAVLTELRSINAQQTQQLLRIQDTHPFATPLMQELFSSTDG
Outline: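 Luminescent readout (One-Glo luciferase, 30 min room temperature) followed 24 hr compound treatment at 37 C of rPXR cells plated 2,000 per well and preincubated 5hr; qHTS format with compounds delivered in DMSO.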

[16] = biological target: Nuclear receptor subfamily 1 group I member 2 (Homo sapiens) (UniProt O75469); experiment: CYP3A4 induction through human pregnane X receptor (PXR) by small molecules, qHTS assay (AID 1346984); further: nearly all actives have a fitted effect of over 40% in size; further: potency means the concentration at half of the fitted maximal effect
Outline: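 Human PXR activation is tracked via CYP3A4 promoter-luciferase in DPX-2 (HepG2) cells. Compounds treat cells for 24hr at 37C, and luminescence is read after One-Glo.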

[17] = biological target: Nuclear receptor subfamily 1 group I member 2 (Homo sapiens) (UniProt O75469); experiment: Human pregnane X receptor (PXR) activation by small molecules, qHTS assay (AID 1346985); further: nearly all actives have a fitted effect of over 40% in size
Outline: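 DPX-2 cells (HepG2 co-transfected with a PXR response element and a CYP3A4-promoter luciferase construct) were seeded at 2,000 per well, rested 5 hr at 37C, then exposed to DMSO-dissolved compounds for 24 hr. Activation was read as luciferase luminescence.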

[18] = qHTS assay to identify small molecule antagonists of the estrogen receptor alpha (ER-alpha) signaling pathway using the BG1 cell line (AID 743080; calls by dose curve;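 further: BG1 cells stimulated with 17beta-estradiol alongside compound; nearly all actives have a fitted effect of over 25% in size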)
Outline: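 Luciferase inhibition measured with ONE-Glo after 30 min at RT in BG1Luc4E2 cells given test compounds and 17beta-estradiol for 21.5 h at 37 C; CellTiter-Fluor viability read in the same wells beforehand.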

SMILES	Potency [1]	Potency [2]	Potency [3]	Potency [4]	Potency [5]	Potency [6]	Potency [7]	Potency [8]	Potency [9]	Potency [10]	Potency [11]	Potency [12]	Potency [13]	Potency [14]	max activation [15] [%]	Potency [16]	Potency [17]	Potency [18]
CCOC(=O)O[C@]1(C(=O)COC(=O)CC)CC[C@H]2[C@@H]3CCC4=CC(=O)C=C[C@]4(C)[C@H]3[C@@H](O)C[C@@]21C	inactive	inactive	inactive	inactive	inactive	inactive	inactive	inactive	inactive	inactive	inactive	inactive	inactive	inactive	13.1	inactive	inactive	
Cc1ccccc1														inactive	-3.48			
O=C(O)C1=C(CSc2nnnn2CS(=O)(=O)O)CS[C@@H]2[C@H](NC(=O)[C@H](O)c3ccccc3)C(=O)N12	inactive	inactive	inactive	inactive	inactive	inactive	37.6 µM (active)	inactive	inactive	inactive	inactive	inactive	inactive	inactive	-0.182	inactive	inactive	inactive
OCC(O)CO														inactive	-5.18			
CC(C)CCCC(C)NC(C)C (stereo not drawn)	inactive	inactive	inactive	inactive	inactive	inactive	inactive	inactive	inactive	inactive	inactive	inactive	inactive	inactive	-0.288	inactive	inactive	
[O]=[Bi][O]C(=O)[O][Bi]=[O]	inactive	inactive	inactive	inactive	inactive	inactive	inactive	inactive	inactive	inactive		inactive	inactive	inactive	-3.15	inactive	inactive	inactive
CO/N=C(\C(=O)N[C@@H]1C(=O)N2C(C(=O)O)=CCS[C@H]12)c1csc(N)n1	inactive	inactive	inactive	inactive	inactive	inactive	inactive	inactive	inactive	inactive	inactive	inactive	inactive	inactive	-4.38	inactive	inactive	inactive
CC(=O)N=c1sc(S(N)(=O)=O)nn1C	inactive	inactive	inactive	inactive	inactive	inactive	inactive	inactive	inactive	inactive	inactive	inactive	inactive	inactive	-1.62	inactive	inactive	inactive
O=C(CO)[C@@H](O)[C@H](O)[C@@H](O)C(=O)O	inactive	inactive	inactive	inactive	inactive	inactive	inactive	inactive	inactive	inactive	inactive	inactive	inactive	inactive	-2.1	inactive	inactive	inactive
NS(=O)(=O)c1cc2c(cc1Cl)NC(Cc1ccccc1)NS2(=O)=O (stereo not drawn)	inactive	inactive	inactive	inactive	inactive	inactive	inactive	inactive	inactive	inactive	inactive	inactive	inactive	inactive	-1.36	inactive	inactive	inactive
O=C(Nc1ccc(O)cc1)c1ccccc1O	inactive	inactive	inactive	inactive	inactive	inactive	13.3 µM (active)	inactive	inactive	inactive	23.7 µM (active)	inactive	inactive	inactive	3.27	11.2 µM (active)	inactive	
CC(Oc1ccccc1)C(=O)N[C@@H]1C(=O)N2[C@@H]1SC(C)(C)[C@@H]2C(=O)O (stereo partly drawn)	inactive	inactive	inactive	inactive	inactive	inactive	inactive	inactive	inactive	inactive	inactive	inactive	inactive	inactive	-1.33	inactive	inactive	inactive
C[N@+]12CCCC[C@@H]1CCC(=C(c1cccs1)c1cccs1)C2	inactive	inactive	inactive	inactive	inactive	inactive	inactive	inactive	inactive	inactive	inactive	inactive	inactive	inactive	-3.7	inactive	inactive	inactive
CC[C@H]1NC(=O)[C@@H](NC(=O)c2ncccc2O)[C@@H](C)OC(=O)[C@H](c2ccccc2)NC(=O)[C@@H]2CC(=O)CCN2C(=O)[C@H](Cc2ccccc2)N(C)C(=O)[C@@H]2CCCN2C1=O	inactive	inactive	inactive	inactive	inactive	inactive	inactive	inactive	inactive	inactive	inactive	inactive	inactive	inactive	9.01	inactive	inactive	inactive
O=C(NNCS(=O)(=O)O)c1ccncc1	inactive	inactive	inactive	inactive	inactive	inactive	inactive	inactive	inactive	inactive		inactive	inactive	inactive	-0.625	inactive	inactive	inactive
